Whole data set: some 68,000 sequences, median “fluorescence intensity (a.u.)” near 9,100, cut for the highest 2% near 16,000. The list comes from a sample in which the highest values are over-represented; it also holds similar and randomly drawn sequences.

This assay deals with OsWRKY34 (Oryza sativa, UniProt Q0JBA9 1-250). Description: protein-binding microarray (RPBM); PBS, 2% BSA, 51.3 ng/ul salmon testes DNA, 50 uM zinc acetate, 200 nM TF, 25 C, 1 h; high values mean tight binding. Particulars: protein: recombinant; tags: N-terminal polyhistidine and DsRed monomer fusion (pET32a); label: CyDye5-dUTP incorporated in the synthesized complementary strand; 3' TTTTT single-stranded linker to array surface; dsDNA, one strand shown. The essentials: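 The binding signal for each feature is its fluorescence intensity in arbitrary units. An Axon 4000B scanner was used to read a custom Agilent array that had been made double-stranded with Cy5-dUTP primer extension, blocked with 2% BSA, incubated at 25 °C for 1 h with 200 nM protein in PBS, 2% BSA, salmon testes DNA and 50 µM zinc acetate, and washed. The protein was an N-terminal polyhistidine–DsRed transcription factor fusion from E. coli BL21-CodonPlus, purified on Ni–NTA.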
OsWRKY34, sequence (Q0JBA9 entry or part of it): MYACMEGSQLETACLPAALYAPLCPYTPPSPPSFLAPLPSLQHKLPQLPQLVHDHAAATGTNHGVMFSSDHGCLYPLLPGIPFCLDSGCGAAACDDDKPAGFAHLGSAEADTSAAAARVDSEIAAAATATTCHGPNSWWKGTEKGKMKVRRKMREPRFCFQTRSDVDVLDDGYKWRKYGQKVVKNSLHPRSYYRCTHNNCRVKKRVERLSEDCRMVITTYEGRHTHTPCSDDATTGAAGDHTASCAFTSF
As for “TTGTTACTTTAATTTGTACATCATCATGCGGGTCCGTATACGGAGTCACCTAGTGCAG”, the binding signal is 16600 fluorescence intensity (a.u.). Next, “TGTTGTCGTCGTCCCTCTTCCTTTCCTTTCCTTTCCTTGCCGGAGTCACCTAGTGCAG”: 8870 fluorescence intensity (a.u.); “ATCAAACCACTTCCATCTCTCAATTCTCAAGCACACACACCGGAGTCACCTAGTGCAG”: 8310 fluorescence intensity (a.u.); “CCCATTTGCCATGTCAACGCACCGTACTAATTAATCCTTGCGGAGTCACCTAGTGCAG”: 10200 fluorescence intensity (a.u.). Next, “AAATTTGTTATTTTTGTTTCGAATTATATAATTCGAATTTCGGAGTCACCTAGTGCAG”: 9450 fluorescence intensity (a.u.). Next, “AACAGGAGGAGGAGGAGGAGGAGGAGGAGGAGAGGTGGGGCGGAGTCACCTAGTGCAG”: 9280 fluorescence intensity (a.u.). As to “AGTGAACTTGGTTCTGTGGTTGCATGTATTTGGTGGAGGGCGGAGTCACCTAGTGCAG”, the binding signal is 9170 fluorescence intensity (a.u.).

Regarding “AGCGGTTTCTTGGTTGGGGTTTAGTGTCTGCATTGGATATCGGAGTCACCTAGTGCAG”, the binding signal is 18200 fluorescence intensity (a.u.).

As to “AATTCCCAAAATATACAGTTTTTGTTATTCAGATGTTTACCGGAGTCACCTAGTGCAG”, the binding signal is 8130 fluorescence intensity (a.u.). For “TAAACTTGCTCTGATGCGCCCACACGGGGCCACGGCGCGCCGGAGTCACCTAGTGCAG”, the binding signal was 9010 fluorescence intensity (a.u.). To “ATTAATTCTGTTTTTTTCAAGTCTCTCTCGCTCTCGCTCCCGGAGTCACCTAGTGCAG” belongs 8820 fluorescence intensity (a.u.); to “AATTGCTGTTGACCTGTTGTTGTGCTCCAACATCCAAACACGGAGTCACCTAGTGCAG”, 8290 fluorescence intensity (a.u.); to “GATAGTTGAGGGGTCGAGATTTTTGGTATTGCGGATTGGGCGGAGTCACCTAGTGCAG”, 10400 fluorescence intensity (a.u.).

With “AGTCCCAAGTCACAACTGACAACAAGGCAACTACTACTACCGGAGTCACCTAGTGCAG”, the binding signal was 8360 fluorescence intensity (a.u.). Next, “TGGGTGGGGATGAAGTGTGGAAGTGGCATATCTTTATCCACGGAGTCACCTAGTGCAG”: 8320 fluorescence intensity (a.u.); “AACCATCATGACCGGCTACCACTAAGCTGCGCCTGTCTACCGGAGTCACCTAGTGCAG”: 8700 fluorescence intensity (a.u.).

On to “TTTTAGCACATGTTGACCGTTCGTCTTATTCAAAAAATTTCGGAGTCACCTAGTGCAG”, for which the binding signal was 9160 fluorescence intensity (a.u.). Next, “CGGGCGGATGAGGGGCGGCGATGGGCGGGCAAGGGGCGTGCGGAGTCACCTAGTGCAG”: 12500 fluorescence intensity (a.u.). Next, “TAAAACGAATGGTCAAACGTTGGTCGAAAAGTCAACGGCGCGGAGTCACCTAGTGCAG”: 14400 fluorescence intensity (a.u.); “ATTATACGTTAATGGCTTTCTCGTTTTGTATACGCTGATTCGGAGTCACCTAGTGCAG”: 9600 fluorescence intensity (a.u.); “GTTCTCGGTGTGTACTTGGTCCATCAGTCTCTTCAGATCTCGGAGTCACCTAGTGCAG”: 8120 fluorescence intensity (a.u.). Consider “GCTGTCGTCCCTGCTGTTCTTGGTGTGCTTCTTCACTGTCCGGAGTCACCTAGTGCAG”, for which the binding signal was 13600 fluorescence intensity (a.u.). Turning to “GAAGAGCCGGCTCGTTCCTCTCCTTCCCGTTCACATTTCACGGAGTCACCTAGTGCAG”, the binding signal was 8260 fluorescence intensity (a.u.). As for “TATGGGTAGGTTCTTGTTCTATGGGGCAGGGGTCTTAAAGCGGAGTCACCTAGTGCAG”, the binding signal was 17100 fluorescence intensity (a.u.). To “ATACATATTTTTTTCTCTATTTCTGCCCAACATGTTTTTCCGGAGTCACCTAGTGCAG” belongs 8950 fluorescence intensity (a.u.). Regarding “GTGTTTTGCAAGGTTGTTTCTTTACCTTATCTATATACATCGGAGTCACCTAGTGCAG”, the binding signal is 9790 fluorescence intensity (a.u.).

With “GTGGATTTTTTTTTTCTTTTCTTTTTTCGTTGTTATTTGTCGGAGTCACCTAGTGCAG”, the binding signal is 10600 fluorescence intensity (a.u.). Next, “AGCAGAGATTTTTACCACGTGTCTCAACAAATAGCCACATCGGAGTCACCTAGTGCAG”: 8050 fluorescence intensity (a.u.).

As for “GCCATTCTATAGGAGGTGGTGGGGAGGGTTTCGTGCTCCTCGGAGTCACCTAGTGCAG”, the binding signal is 10800 fluorescence intensity (a.u.). With “CGACATCTCTGAAACATTTCTCCTCGACCACGGCAACCCACGGAGTCACCTAGTGCAG”, the binding signal is 8630 fluorescence intensity (a.u.). To “CTTTAATTTTAATTAGAGTTTCTTGCATCGGTTTCCAATGCGGAGTCACCTAGTGCAG” belongs 27700 fluorescence intensity (a.u.). Next, “TTCTTTTCGCTAGTGATGTCTAGCGTTTCTTTTGACAAATCGGAGTCACCTAGTGCAG”: 8560 fluorescence intensity (a.u.); “CTTGATTACCCCGTAGTCAGGTTTGTATGACTAAGCAACCCGGAGTCACCTAGTGCAG”: 8980 fluorescence intensity (a.u.). To “CCACCTGCTCGCCGTCGACGCCGCCCTCGCCATCTTCAATCGGAGTCACCTAGTGCAG” belongs 12800 fluorescence intensity (a.u.); to “CTCCGTCCTTAAATATTTGACGTCGTTGACTTTTTTAAACCGGAGTCACCTAGTGCAG”, 26000 fluorescence intensity (a.u.); to “ATATAGCCTACTACTAGCTCCAAATCATCTATAGTCAATGCGGAGTCACCTAGTGCAG”, 8120 fluorescence intensity (a.u.). Take “TGCTCTCTCTCGTGTGGTCTGGTCCGCGCGCTCGTGTATACGGAGTCACCTAGTGCAG”: the binding signal was 9150 fluorescence intensity (a.u.). Next, “ACCCACCCACCCACCCGGTCTGTCTCCTAACCCCGGTCGCCGGAGTCACCTAGTGCAG”: 12600 fluorescence intensity (a.u.); “CCTAAATGTTTGACTCCGTTGACTTTTTTAAACATGTCTGCGGAGTCACCTAGTGCAG”: 26100 fluorescence intensity (a.u.). To “CGGGCGGGGCGGGGCGGGTTCGCTCGTCGGATGTGTGGATCGGAGTCACCTAGTGCAG” belongs 23900 fluorescence intensity (a.u.); to “AAATGTGGAATGGTTGGCCTGGGTTGGCTTGGGACGAGCTCGGAGTCACCTAGTGCAG”, 17000 fluorescence intensity (a.u.). For “CGAGAGAGAGAGGGGAGGGTTTTGGGTTGTGCTTAGGTTTCGGAGTCACCTAGTGCAG”, the binding signal is 13100 fluorescence intensity (a.u.). In the case of “TTAAATGAGTGTTGACTTTTCGTATAACGTTTGACCATTTCGGAGTCACCTAGTGCAG”, the binding signal was 14600 fluorescence intensity (a.u.). Next, “TTTTTGGCTGGTCAAATTTGGCTAGTGTGGGGAGGGTTTTCGGAGTCACCTAGTGCAG”: 23600 fluorescence intensity (a.u.). Next, “TCGTTTCTTTGCCAGCTGCGCATCCATTCAGCCGGTCGTACGGAGTCACCTAGTGCAG”: 12700 fluorescence intensity (a.u.).
